# KB-3-1 cytotox – qHTS assay for MDR1-selective chemotherapeutics: Primary screen using the parental adenocarcinoma cell KB-3-1; 400,000 tested, 1.4% active; Potency, µM (doses to about 46.1 µM), hits mostly cytotoxic; KB-3-1 viability, CellTiter-Glo ATP luminescence, 72 h; also: nearly all actives have a fitted effect of over 60% in size
#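 Using CellTiter-Glo luminescence, growth of non-resistant KB-3-1 adenocarcinoma cells is assessed 72 h after pin-tool compound addition at 37 °C. Normalized responses across the concentration series yield fitted curves.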
# DT40 TDP1 no CPT – qHTS for Inhibitors of human tyrosyl-DNA phosphodiesterase 1 (TDP1): qHTS in cells in absence of CPT; DT40 Tdp1-/- hTDP1 cells, no CPT, ATP luminescence, 48 h; Potency, µM (top dose mostly 46.2 µM), without a hit: at the highest dose activity change, negative = growth inhibition, hits mostly inhibitors; 420,000 tested, 15% active; AID 686978, 2013; also: nearly all actives have a fitted effect of over 55% in size
#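 Luminescent ATP content (CellTiter-Glo) served as the growth readout. Knockout chicken DT40 cells expressing human TDP1 were exposed to compounds without camptothecin for a minimum 48 hr at 37 °C.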
# HT1080-NT tox – qHTS for induction of synthetic lethality in tumor cells producing 2HG: qHTS for the HT-1080-NT fibrosarcoma cell line. HT-1080-NT fibrosarcoma viability, CellTiter-Glo ATP luminescence, 48 h. Potency, µM (highest dose often 46.1 µM), for the others: at the highest dose activity, negative = less viability, actives largely listed as cytotoxic. 360,000 tested, 1.6% active. AID 686970, 2013;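 also: NT is the 2HG producing partner of a matched IDH1 knockdown line; 0% = DMSO-treated cells and -100% = media-only wells without cells; nearly all actives have a fitted effect of over 55% in size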
#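 Luminescent CellTiter-Glo readout after 48 hours of compound exposure at 37 degrees C defined viability of HT-1080-NT cells. Activity was normalized to DMSO wells and cell-free media wells; concentration-response curves were fitted and assigned curve classes.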
# HT1080 IDH1KD tx – qHTS for induction of synthetic lethality in tumor cells producing 2HG: qHTS for the HT-1080-IDH1KD cell line; 360,000 tested, 2% active; HT-1080 IDH1 knockdown viability, ATP luminescence, 48 h; AID 686971, 2013; Potency, µM (series often up to 46.1 µM), for the others: at the highest dose activity, negative = toxicity, most hits filed as cytotoxic;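 also: 0% = DMSO wells and -100% = cell-free medium wells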
#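 Knockdown cells (IDH1KD HT-1080) received compounds 2 h after plating at 750 cells/well and were kept 48 h at 37 °C in 5% FBS RPMI. A CellTiter-Glo luminescence read gave % activity for curve fitting.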
# TDP1 cell CPT – qHTS for Inhibitors of human tyrosyl-DNA phosphodiesterase 1 (TDP1): qHTS in cells in presence of CPT. 420,000 tested, 12% active. chicken DT40 Tdp1-/-;hTDP1 cells + 20 nM CPT, ATP luminescence, 48 h. Potency, µM (doses to about 46.2 µM), for the others: at the top dose activity change, negative = growth inhibition, hits mostly inhibitors. AID 686979, 2013; also: nearly all actives have a fitted effect of over 55% in size
#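 Chicken DT40 Tdp1-/- cells stably complemented with human TDP1 were seeded at 400 cells/well in medium containing 20 nM camptothecin, exposed to pin-transferred compounds, and grown at 37 °C for at least 48 hr. Viability was read as ATP luminescence.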
# KB-V1 cytotox – qHTS assay for MDR1-selective chemotherapeutics: Primary screen using the drug-selected MDR subline cells KB-V1; 400,000 tested, 3.4% active; Potency, µM (series often up to 46.1 µM), hits mostly cytotoxic; KB-V1 MDR cells viability, CellTiter-Glo, 72 h; also: nearly all actives have a fitted effect of over 60% in size
#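 Following 72 h at 37 degrees C with compound, KB-V1 cell viability was read by CellTiter-Glo luminescence, medium being phenol-red-free DMEM plus 10% FBS; concentration-response parameters came from normalized, curve-fitted qHTS data.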
# * = called active by the depositor; i = inactive; ? = inconclusive; nt = not tested or not shown; [ ] = remark or other dose. Only some compounds are listed: those with a hit (about 19% of all), similar ones and a draw of the others. Calls follow the shape of the dose curve; as a rule, active = well fitted curve in the direction sought with a large enough effect; inconclusive = small, poorly fitted or top-dose-only effect, or another doubt; inactive = no such curve, though single readings can be large; an effect the other way counts as inactive or inconclusive. Unless noted, % is scaled to controls: 0 for no effect and ±100 for the full control effect; potency is read from the fitted curve at half-maximal effect.
SMILES,KB-3-1 cytotox,DT40 TDP1 no CPT,HT1080-NT tox,HT1080 IDH1KD tx,TDP1 cell CPT,KB-V1 cytotox
Cc1ccc(C(=O)N2CCCC(C(=O)c3ccc(Oc4ccccc4)cc3)C2)cn1 (stereo unspecified),?,16µM*,-21%,?,21µM*,?
CS(=O)(=O)N1CCC2(CCN(c3ccccc3)CC2)CC1,nt,?,nt,nt,-14%,nt
COc1ccc(C(CNC(=O)c2cc(C)oc2C)N2CCOCC2)cc1 (stereo unspecified),i,?,-5%,-5%,?,i
O=C(CS(=O)(=O)c1ccccc1)Nc1ncc([N+](=O)[O-])s1,i,-9%,11%,14%,-3%,i
CCCCn1cnc2c(SCc3ccc(Br)cc3)nc(N)nc21,i,?,15µM*,16µM*,?,i
Cn1cc(C(=O)NCCc2ccccc2)c(=O)c2cc(S(=O)(=O)N3CCCCCC3)ccc21,i,?,nt,nt,-15%,i
Cc1cccc(/C=C/c2ccccc2)n1,nt,-18%,nt,nt,-3%,nt
CC(C)(C)c1ccc(-n2ncc3c2CCCC3NC(=O)CN2CCCC2=O)cc1 (stereo unspecified),?,16µM*,?,1%,18µM*,8.2µM*
Oc1ccccc1-c1nc(NCc2ccccc2)c2ccccc2n1,i,?,?,-8%,7%,i
CCc1c(C)c(C#N)c2nc3ccccc3n2c1NCc1ccco1,i,?,-12%,-10%,23µM*,?
Cc1cccc(NS(=O)(=O)c2ccc(C)c(C(=O)NCC(c3cccs3)N3CCOCC3)c2)c1 (stereo unspecified),i,16µM*,3%,0%,?,i
O=C(Nc1ccc2oc(=O)ccc2c1)c1ccc(-c2cccc(Cl)c2)o1,i,?,12%,16%,8.2µM*,?
C/C(=N\NC(=S)NCCc1ccccc1)c1cccs1,i,5.2µM*,0%,-2%,5.2µM*,?
CCc1sc(C(=O)NCc2cc(C)n(C)n2)cc1Br,i,?,?,16µM*,?,i
Oc1ccccc1C(Nc1nccs1)c1ccc2cccnc2c1O (stereo unspecified),2.3µM*,2.6µM*,?,7.3µM*,3.7µM*,12µM*
O=c1[nH]c(C2CCN(S(=O)(=O)c3ccc(S(=O)(=O)NC4CC4)cc3)CC2)nc2c1nnn2Cc1cccc(F)c1,?,?,?,-27%,16µM*,i
COc1ccc(OC)c(NC(=O)COCc2cc(-c3ccco3)on2)c1,i,?,nt,nt,?,i
O=C(NCc1ccco1)c1ccc2c(c1)N(Cc1ccc(F)cc1)C(=O)c1ccccc1S2=O (stereo unspecified),i,16µM*,nt,nt,?,i
OC1(c2ccc(Br)cc2)CCNCC1,i,-26%,22µM*,?,?,i
COc1ccc([C@H]2C[C@H](O)[C@@H](n3cc(C4CC4)nn3)CN2Cc2cccs2)cc1,i,12µM*,9%,-4%,?,i
CC(=O)Nc1nonc1-c1nc2ccccc2n1N(C(C)=O)C(C)=O,?,-13%,-10%,?,-15%,?
FC(F)(F)Oc1ccc(NC(=S)Nc2ccccc2N2CCOCC2)cc1,?,16µM*,0%,-10%,?,i
O=C(NC1CCCC1)c1ccc(CS(=O)(=O)Cc2ccccc2F)o1,i,-11%,1%,0%,-7%,i
COc1ccc(C)c2sc(N(CCCN(C)C)C(=O)c3ccc4c(c3)OCCO4)nc12,?,?,-24%,?,?,i
COc1ccc(CCNC(=O)C2CCN(Cc3nc(-c4ccccc4F)oc3C)CC2)cc1OC,i,-16%,-15%,-1%,-27%,16µM*
SMILES,KB-3-1 cytotox,DT40 TDP1 no CPT,HT1080-NT tox,HT1080 IDH1KD tx,TDP1 cell CPT,KB-V1 cytotox
Cc1ccccc1NC(=O)c1c(NC(=O)c2ccncc2)sc2c1CCC(C(C)(C)C)C2 (stereo unspecified),i,6.5µM*,nt,nt,18µM*,?
Cn1c(=O)c2cc(NC(=O)Cc3ccccc3F)ccc2n1C/C=C/c1ccccc1,i,?,-4%,-6%,?,i
COCCNC(=O)c1ccc2c3n(nc2c1)-c1ccccc1CO3,i,?,-5%,-14%,?,i
COc1ccc(-c2coc3c(C(=O)NCc4ccc(F)c(F)c4)cccc23)c(C)c1,i,15µM*,13µM*,13µM*,?,?
Cc1cc(C)c(S(=O)(=O)N2CCCCC2CCNC(=O)C(=O)NCc2ccco2)c(C)c1 (stereo unspecified),?,16µM*,-22%,?,?,?
COc1ccccc1CN(Cc1nc2ccccc2c(=O)[nH]1)S(=O)(=O)c1ccc2ccccc2c1,i,5.6µM*,?,6.3µM*,3.7µM*,13µM*
Cc1cccc(OCC(=O)Nc2ccc(Cl)c(-c3nc4ncccc4o3)c2)c1C,i,16µM*,nt,nt,18µM*,i
NC(=O)[C@@H]1CCCN1C(=O)CCN1Cc2ccccc2OC(c2ccccc2F)C1 (stereo partly specified),nt,-8%,nt,nt,14%[9.04 µM],nt
CCOC(=O)/C(=C/C=C1\Sc2cc(OCC)c(OCC)cc2N1CC)C(C)=O,i,4.6µM*,7%,12%,7.3µM*,?
CCCN(C(=O)c1cc2c(=O)n(CC)c3ccccc3c2s1)c1ccccc1F,i,6.5µM*,nt,nt,8.2µM*,i

# Compound activity: PubChem, National Center for Advancing Translational Sciences (NCATS)
